From PubChem
In the library only some 4.2% were active in any assay of this set; here they are far more common.
CCHFV vOTU inh = CCHFV vOTU protease inhibitors, primary screen, biochemical, Pep-AMC substrate, fluorescence. Crimean-Congo hemorrhagic fever virus L polyprotein viral ovarian tumor (vOTU) protease …. inhibition, % at 11.5 µM. 370,000 compounds, 0.55% hits. AID 651958, 2012
RecA intein inh = Mtb RecA intein splicing inhibitors, primary screen, biochemical, fluorescence, HTS; Protein RecA (Mycobacterium tuberculosis (strain ATCC 25618 / H37Rv)), P9WHJ3; 290,000 compounds, 0.75% hits; cell-free RecA intein splicing; inhibition, % (test concentration not listed); in the data active = inhibition above about 30%
GDH-TPI counter = GDH-TPI coupling enzyme inhibitors, primary screen, artefact control for M. tuberculosis FBA inhibitor project, biochemical, absorbance, full deck | AID 588335, 2011 | 360,000 compounds, 1.2% hits | GDH-TPI coupled enzyme counterscreen, NADH absorbance | inhibition, % at 4.8 µM
Mtb FBA inh = Mtb FBA enzyme inhibitors, primary screen, biochemical, fluorescence, strain H37Rv. AID 588726, 2011. inhibition, % at 1 µM. purified M. tuberculosis FBA, fluorescence read-out. Fructose-bisphosphate aldolase (Mycobacterium tuberculosis (strain ATCC 25618 / H37Rv)), …. 360,000 compounds, 2.3% hits; in the data active = inhibition above about 27%
Numbers stand for hits; n = inactive; x = not tested or not shown; + = active, no number. Rule as the data show it, unless noted: active = inhibition above about 30%; inactive = the rest.

SMILES	CCHFV vOTU inh	RecA intein inh	GDH-TPI counter	Mtb FBA inh
CCN(C(=O)CN1CCCCC1C)c1c(N)n(Cc2ccccc2)c(=O)[nH]c1=O (centres undefined)	n	x	n	n
Nc1nc2ccccc2n1/N=C/c1ccc2c(c1)OCO2	n	n	49.0	n
COc1ccc(-c2cc(=O)oc3cc(O)ccc23)cc1	n	n	n	n
CC(=O)Nc1c(I)c(C(=O)N[C@H]2C(O)O[C@H](CO)[C@@H](O)[C@@H]2O)c(I)c(N(C)C(C)=O)c1I (some centres undefined)	n	x	n	n
Cc1ccc(NC(=O)CSc2nnc(C3CC3)n2CC2CCCO2)cc1C (centres undefined)	n	n	n	n
CCc1ccc2[nH]c(=O)c(C3C(C#N)=C(N)Oc4c3ccc3cccnc43)cc2c1 (centres undefined)	n	n	n	n
Cc1c(C#N)c(NC(=O)CCl)n(Cc2cccs2)c1C	n	65	n	n
CCn1c(O)c(/C=C2\C=NN=C2c2ccc(C)cc2)sc1=S	n	n	n	n
Cc1ccccc1Oc1ccc2c(c1)[C@@H]1C[C@H](N(C)C(=O)c3cccnc3)[C@H]([C@H](C)O)C(=O)N1CC2	n	x	n	n
O=C(C=Cc1ccccc1)c1c[nH]c2ccccc2c1=O	n	x	37.7	n
N#Cc1cccc(OC(=O)C2CCN(C(=O)c3ccc(F)cc3)CC2)c1	n	x	n	n
CCCc1cc(=O)oc2c3c(cc(OCC(=O)NCCCn4ccnc4)c12)OC(C)(C)CC3	n	n	n	169.7
CC(C)(C)c1ccc(-c2nc(C#N)c(N3CCC(C(N)=O)CC3)o2)cc1	n	n	n	166.0
COc1ccc(/C=C2\Oc3cc(OCC(=O)N4CCC[C@H]4C(=O)O)ccc3C2=O)c(OC)c1OC	n	n	38	n
CCOc1nc(OCC)c2[nH]c(C(=O)O)c(Br)c2n1	n	x	n	n
O=C(c1ccc(NS(=O)(=O)c2ccc(F)cc2)cc1)N1CCOCC1	33.1	n	n	n
Cc1ccccc1NS(=O)(=O)c1ccc(C(=O)N(C)CC(=O)Nc2ccccc2Br)cc1	n	x	n	n
COc1cccc(/C=N/NC(=O)c2[nH]c(C)c(C(=O)N/N=C/c3cccc(OC)c3)c2C)c1	n	n	42	n
N=c1nc(-c2ccccc2)ccn1O	n	n	39.1	n
Cc1c(CC(=O)N2CCN(C(=O)C3COc4ccccc4O3)CC2)c(=O)oc2cc(O)cc(O)c12 (centres undefined)	n	n	n	177.2
CCn1cc(/C=C(\NC(=O)c2ccccc2F)C(=O)N2CCCC2)c2ccccc21	x	n	32	n
CCc1cc(C(=O)c2ccc(OC)cc2)c(NC(=O)COCC(=O)O)s1	n	n	n	n
CCCCCN1CCCCC(NC(=O)c2ccc(C)cc2)C1=O (centres undefined)	n	x	x	x
O=C(N/N=C/C=C/c1ccco1)c1cccnc1	n	n	38	n
Cc1c(N=Cc2nc3ccccc3n2C)c(=O)n(-c2ccccc2)n1C	n	n	43	n
SMILES	CCHFV vOTU inh	RecA intein inh	GDH-TPI counter	Mtb FBA inh
CCN(CC)c1ccc(C=Nc2ccccc2)c(O)c1	n	n	33.6	n
Cc1nc2ccccn2c1C(=O)N/N=C/c1cc(C)n(-c2ccc(Br)cc2)c1C	n	n	37	n
CCCNC(=O)C1(C)CCCN(C(=O)c2ccc(F)cc2Cl)C1 (centres undefined)	n	x	n	n
Cc1oc2c(CN3CCCCC3)c(O)ccc2c(=O)c1-c1ccc(Br)cc1	n	n	33.0	129.8
CCCCCCCCN1C(=O)[C@@H](CC(=O)NCc2cccc3ccccc23)C[C@@]2(C(=O)OC)C1=C[C@H](C(C)C)O[C@@H]2C1CC1	n	x	x	x
Cc1c(Cl)cccc1-c1ccc(/C=N/n2cnnc2)o1	n	n	33	n
CSc1ccc(C(=O)c2[nH]c(=O)[nH]c2C)cc1	n	n	32	n
C/C(=N/NC(=O)Cc1cccs1)c1cccc([N+](=O)[O-])c1	n	x	x	x
COc1ccc(/C=C/C(=O)Nc2ccccc2C(F)(F)F)cc1OC	n	n	31.4	n
COc1ccc(-c2cn3cccnc3n2)cc1NC(=O)C(C)Oc1ccccc1 (centres undefined)	n	n	n	122.4
Cc1ccc2c(c1)c1c(c(=O)n(-c3ccccc3C)c(=O)n1CC(=O)NCC1CCCO1)n2C (centres undefined)	n	n	n	+
S=C(NCCc1ccccc1)N1CCC2CC1c1cc(-c3ccc4c(c3)OCO4)ccc12 (centres undefined)	n	x	x	n
Cc1cc(C)cc(Cn2c3ccc(NC(=O)NCCc4cccs4)cc3c(=O)n2C)c1	n	x	n	171.1
Cc1ccc(S(=O)(=O)CCC(=O)Oc2ccc3c(C)cc(=O)oc3c2)cc1	n	n	n	+
CCn1cc(CCC(=O)O)c(C)n1	n	n	n	n
Cc1ccc(S(=O)(=O)c2cc3c(=O)n4ccccc4nc3n(CCc3ccccc3)c2=N)cc1	n	n	n	n
COC(=O)C[C@H](NC(=O)Cn1cc(C)c(=O)[nH]c1=O)C(=O)OC	n	x	n	n
CC(C)n1c(=O)c2ccccc2n1Cc1cn(Cc2cccnc2)nn1	n	x	x	153.5
O=C1/C(=C/c2cccnc2)CC/C1=C\c1cccnc1	n	n	53.8	n
Cc1c2c(n3c(nc4ccccc43)c1C#N)N(CCN1CCOCC1)CC2	n	n	n	+
C=CCn1c(-c2cccs2)nc2nc3ccccc3nc21	n	n	n	+
Cc1ccc(S(=O)(=O)N2CCN(C(=O)c3nn(C(C)C)c(=O)c4ccccc34)CC2)cc1C	n	n	n	n
COC(=O)C1CN(C2CCCC2)CCS(=O)(=O)N1Cc1ccccc1 (centres undefined)	n	x	x	x
CCOC(=O)/C(C#N)=C/c1ccc(N2CCN(C)CC2)cc1	n	n	n	n
COc1cc(NC(=O)Cc2ccc(F)cc2)cc(OC)c1OC	n	n	n	n
SMILES	CCHFV vOTU inh	RecA intein inh	GDH-TPI counter	Mtb FBA inh
CCCCC(c1nc2ccccc2[nH]1)n1c(-c2ccccc2)nc2ccccc21 (centres undefined)	n	x	x	n
O=CC(O)C1OC(=O)C(O)C1O (centres undefined)	n	x	n	n
O=C1CC(N2CCN(c3ccccn3)CC2)C(=O)N1c1ccc(F)cc1 (centres undefined)	n	n	n	n
CCCc1cc(=O)oc2cc(OCC(=O)NCCCn3ccnc3)c(Cl)cc12	n	n	n	n
NS(=O)(=O)c1ccc2c(c1)C(=NO)c1cc(S(N)(=O)=O)ccc1-2	n	n	n	n
COC(=O)c1ccc(CNCC(=O)Nc2ccc(C(=O)OC)cc2)cc1	n	n	n	n
Cc1ccc(NS(=O)(=O)c2ccc(C(=O)Nc3nncs3)cc2)cc1	n	x	n	n
Cc1noc(C)c1C(=O)OCC(=O)Nc1ccc(C(N)=O)cc1	n	n	n	n
CC1(C)CC2(C)OC(=N)C1(C#N)C2(C#N)C#N (centres undefined)	n	44.9	n	n
CCN1CCN(S(=O)(=O)c2cc(OCC(=O)NC3CCCCC3)c(C)cc2Cl)CC1	n	n	52	n
